# PubChem BioAssay
# Several values for one entry are separate records, joined by “and”; a condition that tells them apart may be missing. Identical values can stand only once. The source holds several records for some structures; these can differ, active in one and inactive in another. Activity calls are given as the source filed them. Unless noted, no stated cut-off is given here; in the data, active means inhibition above about 80%; inactive means the rest.
# What was measured:
# [1] = target: NAD(+) hydrolase SARM1 (Homo sapiens) (UniProt Q6SZW1); experiment: blocking NAD cleavage by SARM1 SAM-TIR – cell lysate, NAD-Glo luminescence (AID 1508614;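 active means compound whose remaining NAD level is above about 45 nM, limit read from the data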); details: SAM-TIR HEK293T lysate NADase, at 1 µM, stronger effect = higher value
# Sequence of NAD(+) hydrolase SARM1 (Homo sapiens) (Q6SZW1 whole entry, looked up): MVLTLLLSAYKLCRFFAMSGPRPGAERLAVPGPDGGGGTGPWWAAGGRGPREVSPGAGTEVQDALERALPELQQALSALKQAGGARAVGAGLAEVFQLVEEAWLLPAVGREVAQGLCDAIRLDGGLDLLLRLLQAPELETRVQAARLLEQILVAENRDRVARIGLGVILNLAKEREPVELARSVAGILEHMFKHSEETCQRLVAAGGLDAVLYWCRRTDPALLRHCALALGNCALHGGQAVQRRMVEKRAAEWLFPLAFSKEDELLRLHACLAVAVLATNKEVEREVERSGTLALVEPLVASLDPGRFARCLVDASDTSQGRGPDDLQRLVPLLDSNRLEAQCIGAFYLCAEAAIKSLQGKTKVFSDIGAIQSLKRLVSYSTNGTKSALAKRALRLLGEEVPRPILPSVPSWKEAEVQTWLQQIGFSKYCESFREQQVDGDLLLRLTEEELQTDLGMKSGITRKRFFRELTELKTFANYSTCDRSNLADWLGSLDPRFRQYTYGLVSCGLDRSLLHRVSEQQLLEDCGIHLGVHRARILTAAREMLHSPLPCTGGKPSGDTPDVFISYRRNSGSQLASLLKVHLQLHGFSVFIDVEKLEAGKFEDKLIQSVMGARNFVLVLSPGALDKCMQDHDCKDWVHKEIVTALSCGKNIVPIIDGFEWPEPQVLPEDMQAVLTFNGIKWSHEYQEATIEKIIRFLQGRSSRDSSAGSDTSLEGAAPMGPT
# [2] = galactose survival enhancers in mitochondrial complex I cybrids – cell-based, galactose medium, ATP luminescence, primary screen (AID 1645843;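 active means z-score of at least 1.8 in each of two replicates, scored against plate mean and spread of sample wells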;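 further: positive z means more ATP and so rescue of galactose-driven cybrid death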); details: complex I mutant cybrid cells, 72 h, stronger effect = higher value
# [3] = target: Mitogen-activated protein kinase 7 (Homo sapiens) (UniProt Q13164); experiment: Gal4-ERK5 driven luciferase induction – cell-based, HTS, primary screen (AID 1508626;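 active means luciferase signal above three times the same-plate solvent-only control wells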;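 further: luciferase driven by Gal4-ERK5 fusion binding five Gal4 sites before minimal TATA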); details: HeLa Gal4-ERK5 transactivation, 18 h, at 5 µM, stronger effect = higher value
# Sequence of Mitogen-activated protein kinase 7 (Homo sapiens) (Q13164 whole entry, looked up, the tested form may be a part): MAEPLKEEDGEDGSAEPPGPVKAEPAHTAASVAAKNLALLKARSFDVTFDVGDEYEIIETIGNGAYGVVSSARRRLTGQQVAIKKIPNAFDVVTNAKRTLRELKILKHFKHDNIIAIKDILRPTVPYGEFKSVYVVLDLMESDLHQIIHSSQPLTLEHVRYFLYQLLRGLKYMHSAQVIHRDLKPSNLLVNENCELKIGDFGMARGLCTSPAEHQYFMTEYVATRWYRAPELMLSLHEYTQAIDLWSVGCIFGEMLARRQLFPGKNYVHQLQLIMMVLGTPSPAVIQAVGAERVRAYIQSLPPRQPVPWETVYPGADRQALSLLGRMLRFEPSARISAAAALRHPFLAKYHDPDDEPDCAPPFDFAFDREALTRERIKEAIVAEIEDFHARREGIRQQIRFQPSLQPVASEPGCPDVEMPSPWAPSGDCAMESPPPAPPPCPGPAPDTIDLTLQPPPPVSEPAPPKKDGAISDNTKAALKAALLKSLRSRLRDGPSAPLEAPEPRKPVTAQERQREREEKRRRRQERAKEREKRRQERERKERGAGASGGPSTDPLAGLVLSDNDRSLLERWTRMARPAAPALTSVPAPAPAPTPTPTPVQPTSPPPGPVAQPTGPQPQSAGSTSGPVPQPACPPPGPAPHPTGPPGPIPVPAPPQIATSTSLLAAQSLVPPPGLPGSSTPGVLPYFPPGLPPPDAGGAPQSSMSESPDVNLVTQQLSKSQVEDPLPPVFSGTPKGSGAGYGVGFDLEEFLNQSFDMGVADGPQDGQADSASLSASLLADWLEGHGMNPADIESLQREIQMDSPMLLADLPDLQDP
# [4] = growth inhibition, single agent or in combination, cell-based, chromothripsis tumors, cisplatin or BGB combos (AID 1671449); details: LFS_MB_P medulloblastoma cells;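 further: cells exposed for 96 hours; 0% = vehicle DMSO and 100% = killing by high DMSO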
# [5] = growth inhibition, single agent and combos, cell-based, chromothripsis tumors, cisplatin or BGB combos (AID 1671450); details: HDN33 neuroblastoma cells, stronger effect = higher value;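 further: cells exposed to compound for four days; 0% = vehicle DMSO and 100% = cell killing by high DMSO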
# [6] = growth inhibition, single agents and combos, ICB984, cell-based, cisplatin or BGB combos, synergistic combos for chromothripsis tumors (AID 1671451; call rule not given here;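 further: cells exposed for 96 hours before readout; 0% = vehicle DMSO and 100% = killing by high DMSO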); details: ICB984 medulloblastoma cells, drug combinations, stronger effect = higher value
# [7] = growth inhibition, single agents and combos, LFS_MB_1R, cell-based, cisplatin or BGB combos, synergistic combos for chromothripsis tumors (AID 1671452); details: LFS_MB_1R medulloblastoma cells, stronger effect = higher value;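 further: cells exposed for 96 hours before readout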
# [8] = growth inhibition, single agents and combos, HTB85, cell-based, BGB or cisplatin IC20 combos, synergistic combos for chromothripsis tumors (AID 1671453); details: HTB85 osteosarcoma cells, drug combinations, stronger effect = higher value;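 further: cells exposed for 96 hours before readout; 0% = vehicle DMSO and 100% = high DMSO killing control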
# [9] = growth inhibition, single agents and combos, CRL2098, cell-based, BGB or cisplatin IC20 combos, synergistic combos for chromothripsis tumors (AID 1671454); details: CRL2098 osteosarcoma cells, drug combinations, stronger effect = higher value;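 further: cells exposed for 96 h before readout; 0% = vehicle DMSO and 100% = killing by high DMSO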
# [10] = growth inhibition, single agents and combos, HD-MB03, cell-based, BGB or cisplatin IC20 combos, synergistic combos for chromothripsis tumors (AID 1671455; in the data active means inhibition above about 83%;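 further: 0% = vehicle DMSO and 100% = high DMSO as cytotoxic control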); details: HD-MB03 medulloblastoma cells, stronger effect = higher value
# [11] = growth inhibition, single agents and combos, UWB1.289, cell-based, BGB or cisplatin combos, synergistic combos for chromothripsis tumors (AID 1671456); details: UWB1.289 ovarian carcinoma cells, stronger effect = higher value;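 further: cells exposed to compound for four days; 0% = vehicle DMSO and 100% = killing by high DMSO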
# [12] = growth inhibition, single agents and combos, LFS_MB_2R, cell-based, cisplatin combos, synergistic combos for chromothripsis tumors (AID 1671457); details: LFS_MB_2R medulloblastoma cells, stronger effect = higher value;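 further: cells exposed to compound for four days before readout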
# [13] = growth inhibition, MDA-MB-436, cell-based, BGB or cisplatin combos, synergistic combos for chromothripsis tumors (AID 1671458; call rule not given here;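 further: cells exposed for 96 hours; 0% = vehicle DMSO and 100% = killing by high DMSO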); details: MDA-MB-436 breast carcinoma growth inhibition, drug combinations, stronger effect = higher value
# [14] = UWB1.289_BRCA1 ovarian cancer growth, cell-based, BGB or cisplatin combinations (AID 1671459); details: UWB1.289 BRCA1 ovarian carcinoma, drug combinations, stronger effect = higher value
# [15] = drug combination toxicity in non-malignant astrocytes – cell-based, BGB or cisplatin IC20 combos, cytotoxicity control for chromothriptic childhood tumor combination screen (AID 1671460); details: Human astrocytes, viability inhibition, drug combinations, at 0.5 µM, stronger effect = higher value;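 further: cells exposed to compounds for 96 hours before viability readout; 0% = vehicle and 100% = killing control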
# [16] = BT084 cell growth, single and combined drugs, ICGC_MB145, cisplatin and BGB IC40 combos (AID 1671461); details: BT084 medulloblastoma cells, drug combinations, stronger effect = higher value;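 further: cells exposed to drugs for 96 hours; 0% = vehicle DMSO and 100% = high DMSO full killing control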
# [17] = RCMB18 cell growth, single agent and combined, cisplatin and BGB IC40 combos (AID 1671462); details: RCMB18 medulloblastoma cells, stronger effect = higher value;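 further: cells exposed to compound for four days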
# [18] = CRL1545 cell growth, single agent and combined, cisplatin and BGB IC20 combos (AID 1671464); details: CRL1545 osteosarcoma cells, stronger effect = higher value;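 further: cells exposed to compound for 96 hours before readout; 0% = vehicle DMSO and 100% = high DMSO killing control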
# [19] = measured here: combination with BGB IC40, at 0.05 µM
# [20] = measured here: with BGB IC20 combination, at 0.5 µM
# [21] = measured here: with cisplatin IC20 combination, at 0.5 µM
# [22] = measured here: combination with cisplatin, at 0.5 µM
# [23] = measured here: combination with cisplatin, at 5 µM
compound,measurement,setting,value
COc1ncnc(NS(=O)(=O)c2ccc(N)cc2)c1OC,remaining NAD,[1],10 nM (inactive)
same,z-score,[2],-0.18 (inactive)
COc1cc([C@H]2Oc3cc([C@H]4Oc5cc(O)cc(O)c5C(=O)[C@@H]4O)ccc3O[C@@H]2CO)ccc1O,luciferase signal,[3],64 AU (inactive)
CNC[C@H](O)[C@@H](O)[C@H](O)[C@H](O)CO,remaining NAD,[1],10 nM (inactive)
same,z-score,[2],0.835 (inactive)
O=c1[nH]cnc2nc[nH]c12,luciferase signal,[3],60 AU (inactive)
CCC1=C(C)CN(C(=O)NCCc2ccc(S(=O)(=O)NC(=O)NC3CCC(C)CC3)cc2)C1=O (stereo not drawn),remaining NAD,[1],10 nM (inactive)
same,z-score,[2],2.29 (active) and 6.57 (active) and 1.99 (inactive)
CN(C)c1ccc(C(=C2C=CC(=[N+](C)C)C=C2)c2ccc(N(C)C)cc2)cc1,remaining NAD,[1],10 nM (inactive)
same,luciferase signal,[3],104 AU (inactive)
same,inhibition,"[4]; at 0.5 µM, stronger effect = higher value",-1.03% (inactive)
same,inhibition,"[4]; measured here: combination with BGB IC20, at 0.005 µM",-15.3%
same,inhibition,"[4]; measured here: combination with BGB IC40, at 0.005 µM",-20.2%
same,inhibition,[4]; [19],-19.9%
same,inhibition,"[4]; measured here: combination with cisplatin, at 0.5 µM, stronger effect = higher value",-17.8%
same,inhibition,"[4]; measured here: combination with cisplatin, at 5 µM, stronger effect = higher value",112%
same,inhibition,"[5]; BGB combo, at 5 µM",99.3%
same,inhibition,[5]; at 0.5 µM,99.6% (active)
same,inhibition,"[5]; cisplatin combo, at 5 µM",99.6%
same,inhibition,[5]; [20],99.7%
same,inhibition,[5]; [21],99.6%
same,inhibition,"[5]; single agent, at 5 µM",99.7%
same,inhibition,"[6]; BGB IC20 combo, at 0.005 µM",79.3%
same,inhibition,"[6]; BGB IC40 combo, at 0.005 µM",87.3%
same,inhibition,"[6]; BGB IC40 combo, at 0.05 µM",98.5%
same,inhibition,[6]; at 0.5 µM,-35.3% (inactive)
same,inhibition,"[6]; cisplatin combo, at 0.05 µM",98.5%
same,inhibition,"[6]; cisplatin combo, at 0.5 µM",-53%
same,inhibition,"[6]; cisplatin combo, at 5 µM",-16%
same,inhibition,"[6]; measured here: 5 uM single agent, at 5 µM",6.83%
same,inhibition,[7]; at 0.5 µM,80.9% (active)
same,inhibition,[7]; [19],-11%
same,inhibition,[7]; [22],82.3%
same,inhibition,[7]; [23],104%
same,inhibition,[8]; at 0.5 µM,88.8% (active)
same,inhibition,"[8]; measured here: with BGB IC20, at 0.5 µM",84.9%
same,inhibition,"[8]; measured here: with BGB IC20, at 5 µM",94%
same,inhibition,"[8]; measured here: with cisplatin IC20, at 0.5 µM",92.7%
same,inhibition,"[8]; measured here: with cisplatin IC20, at 5 µM",97.1%
same,inhibition,"[8]; single agent, at 5 µM",96.8%
same,inhibition,[9]; at 0.5 µM,75.8% (inactive)
same,inhibition,"[9]; measured here: combination with BGB at IC20, at 0.5 µM",79.9%
same,inhibition,"[9]; measured here: combination with cisplatin at IC20, at 0.5 µM",70.6%
same,inhibition,[10]; at 0.5 µM,59.5% (inactive)
same,inhibition,"[10]; measured here: combo with BGB at IC20, at 0.5 µM",60.7%
same,inhibition,"[10]; measured here: combo with cisplatin at IC20, at 0.5 µM",47%
same,inhibition,[11]; at 0.5 µM,68.6% (inactive)
same,inhibition,"[11]; measured here: inhibition with BGB combination, at 0.05 µM",-11.5%
same,inhibition,"[11]; measured here: inhibition with cisplatin combination, at 0.05 µM",0.874%
same,inhibition,[12]; at 0.5 µM,55.4% (inactive)
same,inhibition,[12]; [22],59.1%
same,inhibition,[12]; [23],89.4%
same,inhibition,[13]; at 0.5 µM,80.4% (active)
same,inhibition,"[13]; measured here: BGB combination, at 0.5 µM",73.7%
same,inhibition,"[13]; measured here: BGB combination, at 5 µM",97.1%
same,inhibition,"[13]; measured here: cisplatin combination, at 0.5 µM",80.1%
same,inhibition,"[13]; measured here: cisplatin combination, at 5 µM",98.7%
same,inhibition,"[14]; BGB combination, concentration series, at 5 µM",105%
same,inhibition,[14]; at 0.5 µM,71.7% (inactive)
same,inhibition,"[14]; cisplatin combination, concentration series, at 5 µM",110%
same,inhibition,[15],67.2% (inactive)
same,inhibition,[15]; measured here: combo with BGB IC20,65.8%
same,inhibition,[15]; measured here: combo with cisplatin IC20,54.6%
same,inhibition,[16]; at 0.5 µM,70.2% (inactive)
same,inhibition,"[16]; cisplatin combination, at 0.5 µM",82.8%
same,inhibition,"[16]; cisplatin combination, at 5 µM",101%
same,inhibition,"[16]; measured here: BGB IC40 combination 0.05 uM, at 0.05 µM",-10.9%
same,inhibition,"[16]; single agent, at 5 µM",103%
same,inhibition,[17]; at 0.5 µM,64.4% (inactive)
same,inhibition,"[17]; cisplatin combo, at 5 µM",97.3%
same,inhibition,"[17]; measured here: BGB IC40 combination, at 0.05 µM",11.2%
same,inhibition,[17]; [22],59.9%
same,inhibition,"[17]; single agent, at 5 µM",94.1%
same,inhibition,[18]; at 0.5 µM,99.5% (active)
same,inhibition,[18]; [20],99.4%
same,inhibition,[18]; [21],99.5%
same,inhibition,"[18]; single agent, at 0.05 µM",17.4%
same,inhibition,"[18]; single agent, at 5 µM",99.6%
